Assay outcomes as filed in PubChem.
BAZ2B block – inhibitors of human BAZ2B bromodomain | AlphaScreen BAZ2B-H3K14Ac peptide displacement | Potency, µM (series often up to 114 µM), most hits filed as inhibitors | 4.4% of 360,000 active; further: nearly all actives have a fitted effect of over 60% in size
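AlphaScreen displacement of biotin-H3(5-23)K14Ac peptide (50 nM final) from BAZ2B (50 nM final) in PBS pH 7.4, 0.01% Tween-20; complex preformed 30 min RT, then compounds (top 110 uM) 30 min RT, beads 20 min dark.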
JMJD2A Tudor – inhibitors of human JMJD2A Tudor domain. AlphaScreen JMJD2A-Tudor / H3K4me3 peptide binding. 4.4% of 390,000 active. O75164. Potency, µM (highest dose often 114 µM), usual class: inhibitors; further: nearly all actives have a fitted effect of over 50% in size
CtBP-E1A blk – inhibitors of CtBP/E1A interaction. AlphaScreen GST-E1A/His-CtBP binding, 1536-well; active compounds read low. activity change, % (concentration not given with the values). 0.49% of 340,000 active; in the data active means activity change below about -65%; inconclusive means mostly about -30% to -63%
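In 5 uL wells, 23 nL compound meets equimolar GST-E1A and His-CtBP (5X stock 125 nM each) for 2 h, 37 °C. Beads (5X, 50 ug/mL) then 1 h, 37 °C, dark.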
G9a inh – inhibitors of human histone lysine methyltransferase G9a; G9a H3K9 monomethylation, AlphaScreen, 2 h; Potency, µM (highest dose often 102 µM), most hits filed as inhibitors; 8.8% of 350,000 active; AID 504332; further: nearly all actives have a fitted effect of over 75% in size
Target sequence (Q96KQ7 913-1193 limits assumed): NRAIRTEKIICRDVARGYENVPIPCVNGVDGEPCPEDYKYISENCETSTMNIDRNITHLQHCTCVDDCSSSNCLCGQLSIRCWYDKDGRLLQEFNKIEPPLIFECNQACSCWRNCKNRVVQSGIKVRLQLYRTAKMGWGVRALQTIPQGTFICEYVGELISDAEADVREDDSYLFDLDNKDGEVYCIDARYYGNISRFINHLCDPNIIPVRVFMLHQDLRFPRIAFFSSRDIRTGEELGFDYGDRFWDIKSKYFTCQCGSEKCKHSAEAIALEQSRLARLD
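Compounds were preincubated with 20 nM G9a for 15 min, after which biotinylated H3K9 peptide (500 nM) and SAM (20 uM) started a 2 h room-temperature reaction. Monomethylated product was quantified by antibody-based AlphaScreen chemiluminescence.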
Six1-Eya2 inh – inhibitors of human Six1/Eya2 interaction | Q15475+O00167 | AlphaScreen GST-Six1/His-Eya2 binding, biochemical; active compounds read low | activity change, % (no concentration beside the values) | 0.56% of 360,000 active | AID 651725; in the data active means activity change below about -65%; inconclusive means mostly about -30% to -63%
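Homogeneous AlphaScreen proximity assay pairing GST-Six1 with His-tagged Eya2 (added as 5X mix: 250 nM and 500 nM) in 50 mM Tris pH 8.0, 300 mM NaCl, 1 mM TCEP. Glutathione donor and nickel acceptor beads; 1 h, 37 °C, dark.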
HP1b binding inh – inhibitors of HP1-beta chromodomain binding to methylated histone tails; AlphaScreen HP1-beta / biotin-H3K9me3 peptide binding; Potency, µM (top dose mostly 114 µM), actives largely listed as inhibitors; 0.56% of 390,000 active; AID 540317; further: nearly all actives have a fitted effect of over 70% in size
Target sequence (P83916 whole entry, looked up): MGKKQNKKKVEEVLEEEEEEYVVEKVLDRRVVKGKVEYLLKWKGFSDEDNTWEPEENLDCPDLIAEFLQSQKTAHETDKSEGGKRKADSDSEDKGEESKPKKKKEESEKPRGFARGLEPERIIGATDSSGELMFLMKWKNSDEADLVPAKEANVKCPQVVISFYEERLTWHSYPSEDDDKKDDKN
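AlphaScreen: HP1-beta (50 nM) preformed 30 min with biotin-H3(1-18)K9me3 peptide (50 nM) in PBS pH 7.4, 0.01% Tween-20. Compound added for 30 min at RT, then streptavidin donor/nickel chelate acceptor beads (10 ug/mL) for 30 min.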
Numbers stand for hits; n = inactive; u = inconclusive; x = no result shown; ! = a repeat was not active; [ ] = dose if it differs, or a comment. An excerpt weighted towards active compounds, which were near 10% of everything screened. Unless noted, the call rests on the fitted dose curve; in most records, active means well fitted inhibition curve with a large enough effect; inconclusive means small, poorly fitted or top-dose-only effect; inactive means no such curve, though single readings can be large or run the other way.

SMILES	BAZ2B block	JMJD2A Tudor	CtBP-E1A blk	G9a inh	Six1-Eya2 inh	HP1b binding inh
COc1cccc(NC(=O)Cn2c(=O)n(CCCCC(=O)NCCc3ccccc3)c(=O)c3ccccc32)c1	n	n	x	n	x	n
O=C(O)c1ccc(S(=O)(=O)/N=C2\C=C(Nc3ccccc3F)C(=O)c3ccccc32)cc1	22µM	40µM	-76	13µM	u	40µM
COc1ccc(C2C(C#N)=C(N)Oc3c2sc2nc(C)cc(C)c32)cc1 (stereo not drawn)	n	n	n	11µM	n	n
Cc1ccc(C(=O)CSc2nsc(C)c2C#N)cc1	n	n	n	4.5µM	n	n
CN(C)c1ccc(CNC(=O)CN(C)S(=O)(=O)c2ccc3c(c2)c(=O)n(C)c(=O)n3C)cc1	n	n	n	n	n	n
NCCS(=O)O	x	x	x	19µM!	x	x
CC(C(=O)N(C)Cc1ccccc1)N1CCN(C/C=C/c2ccccc2)CC1 (stereo not drawn)	35µM	1.6µM	n	20µM	n	u
N#CCCN1CCN(Cc2ccccc2)CCC1=O	n	n	n	n	n	n
CCN(CC)c1ccc(NC(=O)c2ccccc2F)cc1	45µM	u	n	u	n	n
COc1ccc(NC(=O)c2ccc(-c3ccc(C)c4ccccc34)o2)cc1	n	n	n	39.8µM	n	n
C#CCOCCOCCOCCNc1nc(N2CCOCC2)nc(N2CCN(C(=O)[C@H]([C@@H](C)O)n3cc(CCCCN)nn3)CC2)n1	u	n	n	45µM	n	n
CCOc1ccccc1C(=O)N[C@H](C(=O)Nc1ccc(OC)c(S(=O)(=O)N2CCOCC2)c1)C(C)C	n	n	n	n	n	n
O=C(c1ccccc1)N1CCN(Cc2cccc(Oc3ccccc3)c2)CC1	50.1µM	39.8µM	n	15.8µM	n	n
O=S(=O)(Nc1cccc2cccnc12)c1ccccc1O	x	32µM	x	x	x	x
CCOC(=O)c1ccc(NC(=O)c2c(N3CCCC3=O)c3cc(OC)ccc3n2C)cc1	n	n	x	n	x	n
COc1ccc(C(=O)OCC(=O)NC2CCCCCC2)c(OC)c1	n	n	n	n	n	n
COc1ccc(C(=O)NC(=S)N2CCOCC2)cc1Br	n	n	n	20µM	n	n
Oc1ccc(C(=S)N2CCCC2)cc1	n	n	x	x	n	n
O=[N+]([O-])c1cc(CN2CCCCCC2)ccc1O	n	n	n	n	n	n
COC(=O)[C@@H](c1ccccc1Cl)N1CCc2sccc2C1	x	x	x	n	x	x
Cc1ccc(S(=O)(=O)N2CCCC2CNC(=O)C(=O)NCCN2CCOCC2)cc1 (stereo not drawn)	n	n	n	n	n	n
Fc1ccc(/C=N/n2cnn(Cc3ccccc3Cl)c2=S)cc1	n	n	n	20µM	n	n
CCOC(=O)c1cc2c(=O)n3ccccc3nc2n(Cc2ccco2)c1=NC(=O)c1cccc(C)c1	n	n	x	n	x	n
CCC1(CC)NC(=O)N(CC(=O)N2N=C(c3ccc(Cl)cc3)CC2c2ccco2)C1=O (stereo not drawn)	u	u	n	56.2µM	n	n
COc1ccc(-[n+]2c(C)cc(/C=C3\Sc4ccccc4N3C)cc2C)cc1	n	n	n	50.1µM	n	n
SMILES	BAZ2B block	JMJD2A Tudor	CtBP-E1A blk	G9a inh	Six1-Eya2 inh	HP1b binding inh
CSc1nc(NCc2ccco2)c2ccccc2n1	n	n[11.4 µM]	n	u	n	n
COc1cccc(/C=N/NC(=O)C(=O)N2CCCCCC2)c1O	79.4µM	79.4µM	-89.4	x	-82.5	n
O=[N+]([O-])c1ccccc1/C=N/N1CCN(c2ccncc2S(=O)(=O)N2CCCCC2)CC1	32µM	35µM	u	u	u	u
O=C(CCN1CCCC1)Nc1ccc(Br)cc1	n	n	n	20µM	n	n
CCOc1ccccc1Nc1nc(-c2ccc(C)cc2)c(CC(=O)O)s1	n	n	x	7.9µM	x	n
O=C(COC(=O)c1cccc(Br)c1)NCc1ccco1	x	17.8µM	n	x	n	u
N#CC12C(N)=NC3(OCCO3)C1(C#N)C1=C(CCC1)NC2c1ccccc1 (stereo not drawn)	n	n	n	u	n	n
Cc1cc(C(=O)N/N=C/c2cc([N+](=O)[O-])ccc2O)c2ccccc2n1	18µM	25µM	n	n	-92	n
CCOC(=O)C1CCN(S(=O)(=O)c2ccc3c(c2)CC(=O)N3C)CC1	n	u	n	45µM	n	n
Cc1cccc(OCCOCCN2CCOCC2)c1C	n	n	n	n[12.7 µM]	n	n
Cc1ccc(NC2=CC(c3ccccc3F)N(c3ccc(C)cc3)C2=O)cc1 (stereo not drawn)	u	n	x	u	x	n
CC(C)c1cc(Cn2c3ccccc3c(=O)n2C(C)Cn2cc(CCc3ccccc3)nn2)on1 (stereo not drawn)	x	x	n	x	n	x
O=C(CCCn1c(=S)[nH]c2cc3c(cc2c1=O)OCO3)N1CCN(C2CCCCC2)CC1	n	79µM	n	u	n	n
CCCCC(=O)N/N=C/c1ccc(Sc2cccc3cccnc23)o1	n	n	-88	u	-80	n
O=C(OCc1nc2scc(-c3ccccc3)c2c(=O)[nH]1)c1cccc([N+](=O)[O-])c1	n	u	n	40µM	n	u
COc1ccc(-c2cn3c(n2)sc2cc(C(=O)NC(C)C45CC6CC(CC(C6)C4)C5)ccc23)cc1 (stereo not drawn)	n	n	x	n	x	n
O=S(=O)(Nc1ccccc1N1CCCCC1)c1ccccc1	n	n	n	n	n	n
Cc1ccc(CN2C(=O)CN(C3CCCCCC3)C(=O)C2c2ccc(F)cc2)cc1 (stereo not drawn)	n	n	x	n	x	n
Cc1ccc(-c2c(C(=O)O)c3ccccc3[nH]c2=O)cc1	n	n	x	n[0.501 µM]	n	n
CCC(C)[C@H](NC(=O)NCc1ccco1)C(=O)O (stereo partly drawn)	n	n	n	n	n	n
Cc1ccc(C)c(C(=O)COC(=O)CNS(=O)(=O)c2ccccc2)c1	n	n	n	70.8µM	n	n
COc1cnc(-c2ccccc2)nc1Oc1cccc(C)c1	n	n	n	n[12.7 µM]	n	n
CCCNC(=O)c1nnsc1S(=O)(=O)c1ccc(Cl)cc1	n	n	n	13µM	n	n
Cc1ccccc1NC(=O)C1CCN(S(=O)(=O)c2ccccc2)CC1	n	n	x	n	x	n
